# Shiga inhibitor – A qHTS for Small Molecule Inhibitors of Shiga Toxin; Vero cells, Shiga toxin protein synthesis inhibition reporter; inhibition, % at 38.7 µM; hit rate 9.2% among 290,000; AID 2315, 2010; in the data active means inhibition mostly above about 28%, no sharp cut-off; inactive means mostly below about 43%
# FMDV inh – High Throughput Screening for Foot and Mouth Disease Virus Antivirals; FMDV antiviral cell-based qHTS; Potency, µM (highest dose often 57.9 µM), actives largely listed as inhibitors; hit rate 1.2% among 410,000; AID 1159524, 2015; calls by dose curve; tested in HEK293T cells; further: read-out not given here; nearly all actives have a fitted effect of over 45% in size
# Sm TGR block – qHTS Assay for the Inhibitors of Schistosoma Mansoni Peroxiredoxins; purified TGR, DTNB reduction, TNB absorbance 405 nm; Potency, µM (doses to about 114 µM), most hits filed as inhibitors; hit rate 3% among 360,000; AID 485364, 2010; active means well fitted inhibition curve with a large enough effect; inconclusive means small, poorly fitted or top-dose-only effect; inactive means no such curve, though single readings can be large or run the other way; further: nearly all actives have a fitted effect of over 60% in size
#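 TGR 20 nM + NADPH 100 uM (dispensed conc.), cpd preinc 15 min RT; start with NADPH (500 uM addition) then DTNB (15 mM addition). Kinetic TNB absorbance, 405 nm filter. Four-parameter Hill fit across titration.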
# CHX counter-1 – Cycloheximide Counterscreen for Small Molecule Inhibitors of Shiga Toxin; cell reporter, cycloheximide protein synthesis inhibition counterscreen; max response, %; hit rate 12% among 300,000; in the data active means max response mostly above about 13%, no sharp cut-off; inactive means mostly below about 14%; further: read at 38.3 µM for the half of the compounds with a filed dose
# CHX counter-2 – Cycloheximide Counterscreen for Small Molecule Inhibitors of Shiga Toxin (Confirmatory). shares compounds with Shiga inhibitor. Cycloheximide counterscreen, protein synthesis reporter, Shiga toxin assay. Potency, µM (series often up to 38.3 µM), actives largely listed as activators. hit rate 3% among 510; calls by dose curve
# Numbers stand for hits; – = inactive; ? = inconclusive; · = not tested or not shown. In the library only some 12% were active in any assay of this set; here they are far more common.
SMILES,Shiga inhibitor,FMDV inh,Sm TGR block,CHX counter-1,CHX counter-2
COc1cc(/C=C(\C#N)c2nc3ccccc3[nH]2)cc(OC)c1O,63.7,–,·,–,?
CCOC(=O)c1cc2sccc2n1CCCN1C(=O)c2ccccc2C1=O,109.7,?,–,–,–
CCc1nc2nc(C)cc(Nc3cc(C)ccc3C)n2n1,·,–,?,·,·
Cc1ccc2c(C(=O)CN3CCN(c4ccccc4)CC3)c(C)[nH]c2c1,–,–,–,–,·
O=[N+]([O-])c1ccc2[nH]nc(-c3ccccc3)c2c1,–,–,–,–,·
O=C(NCCN1C(=O)S/C(=C\c2ccc(Cl)cc2)C1=O)c1ccc(F)c(S(=O)(=O)N2CCOCC2)c1,33.5,–,–,–,?
COc1cccc(-c2csc(N3CCN(C(=O)Nc4ccc(F)cc4)CC3)n2)c1,33.7,?,–,–,–
Cc1cccc(NC(=O)CCN2C(=O)c3ccccc3S2(=O)=O)c1C,16.9,–,–,–,–
Cc1cc(-c2ccccc2)n(-c2cc(N/N=C/c3ccccc3O)ncn2)n1,–,?,–,–,·
Cc1ccccc1-c1nnn(Cc2ccc(-c3nn[nH]n3)cc2)n1,–,–,–,–,·
Cc1ccc(S(=O)(=O)N2CCC(C(=O)N[C@@H](Cc3ccccc3)C(=O)O)CC2)cc1,34.0,–,79.4µM,–,–
COc1ccc(NC(=O)CN2CCN(c3nc(-c4ccc(F)cc4)cs3)CC2)c(OC)c1,35.7,–,–,–,–
CCOc1ccc(/C=C(\C#N)C(=O)Nc2sc3c(c2C(=O)OC)CCC3)cc1OC,·,–,–,·,·
C=CCn1c(C)cc(C(=O)COC(=O)COc2ccccc2C#N)c1C,–,–,–,–,·
Cc1ccc(NC(=O)c2cccc(N3C(=O)C4C5C=CC(C5)C4C3=O)c2)cc1C (centres undefined),17.5,–,–,–,–
COc1ccc(N(C(=O)c2csnn2)C(C(=O)NC2CCCC2)c2cccs2)cc1 (centres undefined),56.4,–,–,–,–
Cc1nnc(SCC(=O)Nc2ccc3c(c2)OCCO3)n1N,–,–,–,–,·
COc1ccc(Cn2c(CNS(=O)(=O)c3ccc4c(c3)CCCC4)nc3cccnc32)cc1,·,–,–,·,·
Cc1ccc(C(C(=O)NCc2ccco2)N(C(=O)Cn2nnc3ccccc32)c2ccccc2)o1 (centres undefined),64.3,–,50.1µM,–,–
COC(=O)c1c(NC(=O)c2ccn(C)n2)sc2c1CCC2,40.0,–,–,–,?
CC1CCCC(C)N1C(=O)Cn1nnc(-c2ccccc2)n1 (centres undefined),33.1,–,–,–,–
Cc1c(C)n(Cc2ccc(F)cc2)c2ccc(C(=O)N3CCN(c4ccc(Cl)cc4)CC3)cc12,·,–,–,·,·
O=C(NCC(=O)N1CCCC(C(F)(F)F)C1)c1ccc(Oc2ccccc2)cc1 (centres undefined),21.0,?,–,–,–
O=C(NCCc1ccccc1)C(=O)Nc1cccc(Br)c1,·,–,–,·,·
CCCC[C@@H]1C[C@H]1[C@@H](NC(=O)c1ccco1)c1ccc(Cl)cc1,83.9,?,–,–,–
SMILES,Shiga inhibitor,FMDV inh,Sm TGR block,CHX counter-1,CHX counter-2
COc1cc(NC(=O)CN2CCCN(S(=O)(=O)c3ccc(F)cc3)CC2)cc(OC)c1,·,–,–,·,·
COc1ccc(N(CC(=O)Nc2ccc(Cl)cc2)S(=O)(=O)c2c(C)n[nH]c2C)cc1,23.9,–,–,–,–
CSc1nc2ccc(N3C(=O)C4CCCCC4C3=O)cc2s1 (centres undefined),38.3,–,–,–,?
COc1ccccc1Nc1cc(C(=O)N2CCc3ccccc3C2)c2ccccc2n1,30.3,·,–,–,–
CC(CNC(=O)c1cc(COc2c(F)cccc2F)on1)c1ccccc1 (centres undefined),–,–,–,–,·
CN1CCN(Cc2ccc(N)cc2)CC1,27.3,–,–,–,–
COCCCNC(=O)c1cn(C)c(=O)c2c1c1ccccc1n2C,33.1,–,–,–,–
CCOc1ccc(CCNC(=O)CSCc2nc(-c3cccc(C)c3)oc2C)cc1OCC,·,?,–,·,·
COc1ccc(-c2cnc[nH]2)cc1,77.9,–,–,–,–
COc1ccc(-c2cc(C(=O)NCc3ccc(Cl)cc3)no2)cc1OC,–,–,–,–,·
CCCc1nc2ccccc2n2c(-c3ccccc3)c3c(=O)n(C)c(=O)n(C)c3c12,·,?,–,·,·
